Assay results reported in PubChem BioAssay (NCATS).
Values without a mark were called inactive. Active and inactive are the calls of the source. Calls come from the whole dose curve; as a rule, active = well fitted curve in the direction sought with a large enough effect; inconclusive = small, poorly fitted or top-dose-only effect, or another doubt; inactive = no such curve, though single readings can be large or run the other way.

The molecules below were run against Guanine nucleotide-binding protein G(i) subunit alpha-1 (Homo sapiens) (UniProt P63096) (assay: qHTS Assay for Inhibitors of RGS12 GoLoco Motif Activity (Green Fluorophore) (AID 879;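 note: 0% = labeled peptide with Gαi1 and full inhibition = labeled peptide alone without protein; negative values mean loss of peptide binding seen as reduced polarization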)). Conditions: Galphai1/FITC-RGS12 GoLoco peptide, fluorescence polarization; series mostly up to 57.1 µM; activity, negative = inhibition: at the top concentration.
Description: Assay Overview: NIH Molecular Libraries Screening Centers Network [MLSCN] NIH Chemical Genomics Center [NCGC] MLSCN Grant: NS053754-01 Assay Provider: Siderovski, David P, University of North Carolina at Chapel Hill G-protein-coupled receptors (GPCRs) are major targets for drug discovery. The regulator of G-protein signaling (RGS)-protein family has important roles in GPCR signal transduction. RGS proteins contain a conserved RGS-box, which is often accompanied by other signaling regulatory elements. RGS proteins accelerate the deactivation of G proteins to reduce GPCR signaling; however, some also have an effector function and transmit signals. Combining GPCR agonists with RGS inhibitors should potentiate responses, and could markedly increase the agonist's regional specificity. The diversity of RGS proteins with highly localized and dynamically regulated distributions in brain makes them attractive targets for pharmacotherapy of central nervous system disorders. […] A complex of Gai1 and fluorescently labeled G-alpha-binding peptide (the "GoLoco motif") derived from RGS12 is incubated with library members. Inhibitors of the binding are detected by a decrease in the fluorescence polarization (FP) of the fluorophore. Protein was supplied by Prof. David Siderovski, University of North Carolina at Chapel Hill.
Assay Protocol: Reagents/Controls: Assay Buffer: 10 mM Tris-HCl, 150 mM NaCl, 0.1 mM GDP (prepared fresh), and 0.05% NP40 at pH 7.5. […] 10 nM FITC labeled peptide/50 nM protein in columns 1, 2, 5 - 48. Titration of unlabeled peptide control ([H][…][NH2], custom synthesized and HPLC-purified by Tufts University Core Facility) from 10 mM, then 1:2 dilution, 16-point in duplicate, pin-transferred to column 2, rows 1 to 32. Column 1 is neutral. FITC-labeled RGS12-GoLoco peptide was custom-synthesized and HPLC-purified by Michael Berne of Tufts University Assay Steps. Four uL of reagents were dispensed to 1536-well Greiner black solid-bottom plates. Compounds and controls (23 nL) were transferred via Kalypsys PinTool. The plates were incubated for 10 min at room temperature, and then read on ViewLux (Perkin-Elmer) High-throughput CCD imager using FITC polarization filter sets for the fluorescein-labeled decapeptide probe.During dispense, reagent bottles were kept submerged into 4 deg C water bath and all liquid lines were covered with aluminum foil to minimize probe and protein degradation. All screening operations were performed on a Kalypsys robotic system (Kalypsys, Inc., San Diego, CA) containing one RX-130 and two RX-90 anthropomorphic robotic arms.

Guanine nucleotide-binding protein G(i) subunit alpha-1 (Homo sapiens), sequence (P63096 whole entry, looked up): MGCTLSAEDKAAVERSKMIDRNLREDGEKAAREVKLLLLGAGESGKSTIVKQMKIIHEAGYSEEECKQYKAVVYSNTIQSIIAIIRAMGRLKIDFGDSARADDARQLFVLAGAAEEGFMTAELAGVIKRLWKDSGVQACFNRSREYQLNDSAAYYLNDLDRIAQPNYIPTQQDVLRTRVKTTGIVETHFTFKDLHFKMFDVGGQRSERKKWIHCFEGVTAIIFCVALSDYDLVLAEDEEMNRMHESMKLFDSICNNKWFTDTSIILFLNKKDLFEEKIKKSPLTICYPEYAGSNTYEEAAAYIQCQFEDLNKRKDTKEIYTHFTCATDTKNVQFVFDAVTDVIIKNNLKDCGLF

Going from `C[C@]12CC[C@H](O)C[C@@H]1CC[C@H]1[C@H]2CC[C@]2(C)[C@H](C(=O)CO)CC[C@@H]12` to `CC(=O)[C@@H]1CC[C@H]2[C@H]3CC[C@H]4C[C@@H](O)CC[C@]4(C)[C@@H]3CC[C@]12C`, the “activity, negative = inhibition” value falls from -7.96% to -17.6%.

First: C[C@@]12CC[C@H]3[C@@H](CC[C@@H]4C[C@H](O)CC[C@]43C)[C@H]1CC[C@H]2O
Second: C[C@]12CC[C@H](O)CC1=CC[C@@H]1[C@H]2CC[C@]2(C)C(=O)CC[C@H]12
The “activity, negative = inhibition” value of the first is higher: 11.7% for the first, -14.2% for the second.

Compared with `C#CCN[C@@H](C)Cc1ccccc1`, `CC(C)N[C@@H](C)Cc1ccc(I)cc1` is lower in “activity, negative = inhibition” value: 5.31% for the first, -13.2% for the second.

First: C[Se]C[C@@H](N)C(=O)O
Second: N[C@H](CCl)C(=O)O
The “activity, negative = inhibition” value of the first is higher: 0.893% for the first, -2.05% for the second.

Going from `CCn1cnc2c(Nc3cccc(Cl)c3)nc(N[C@@H]3CCCC[C@H]3N)nc21` to `CCCN1CC[C@@H]2c3cc(O)ccc3CC[C@H]21`, the “activity, negative = inhibition” value falls from 8.82% to 1.45%.

Compared with `O=C(O)[C@H]1[C@H](C(=O)O)[C@H]2CC[C@@H]1O2`, `O=C(O)[C@H]1CCN1` is lower in “activity, negative = inhibition” value: 4.33% for the first, -3.65% for the second.

First: Nc1ncnc2c1ncn2[C@@H]1O[C@@H](COP(=O)(O)CP(=O)(O)OP(=O)(O)O)[C@H](O)[C@@H]1O
Second: CCN(CC)c1ncnc2c1ncn2[C@@H]1O[C@@H](COP(=O)(O)OP(=O)(O)C(Br)(Br)P(=O)(O)O)[C@H](O)[C@@H]1O
The “activity, negative = inhibition” value of the first is lower: -1.41% for the first, 3.71% for the second.

Compared with `CC(=O)OCC1=C(C(=O)[O-])N2C(=O)[C@@H](NC(=O)CCC[C@@H](N)C(=O)[O-])[C@@H]2SC1.[Zn+2]`, `COC(=O)[C@H](N)CCCN=C(N)N[N+](=O)[O-]` is lower in “activity, negative = inhibition” value: 16% for the first, -11% for the second.

First: COc1ccc2c(c1O)-c1cccc3c1[C@H](C2)N(C)CC3
Second: COc1ccc2c3c1O[C@@H]1C(=O)CC[C@@]4(O)[C@@H](C2)N(CC2CC2)CC[C@]314
The “activity, negative = inhibition” value of the first is lower: -26% for the first, -21.1% for the second.

Compared with `CC(C)C[C@H](NP(=O)(O)O[C@@H]1O[C@@H](C)[C@@H](O)[C@@H](O)[C@H]1O)C(=O)N[C@@H](Cc1c[nH]c2ccccc12)C(=O)O`, `CC(=O)c1c(O)c(C)c(O)c(Cc2c(O)c3c(c(C(=O)/C=C\c4ccccc4)c2O)OC(C)(C)C=C3)c1O` is higher in “activity, negative = inhibition” value: 3.48% for the first, 4.36% for the second.

Going from `C[C@@H]1O[C@H]1P(=O)(O)O` to `CCNC(=O)[C@@H]1O[C@@H](n2cnc3c(N)ncnc32)[C@@H](O)[C@H]1O`, the “activity, negative = inhibition” value falls from -3.03% to -3.25%.

Compared with `NC(=O)CN1C[C@@H](O)CC1=O`, `N[C@H](Cn1ccc(=O)[nH]c1=O)C(=O)O` is higher in “activity, negative = inhibition” value: -9.21% for the first, -8.09% for the second.

Compared with `Oc1ccc2c3c1O[C@@H]1c4[nH]c5c(c4C[C@@]4(O)[C@@H](C2)N(CC2CC2)CC[C@]314)C[C@]1(O)[C@@H]2Cc3ccc(O)c4c3[C@@]1(CCN2CC1CC1)[C@H]5O4`, `C=CCN1CC[C@]23c4c5ccc(O)c4O[C@@H]2/C(=N/NC(=O)c2ccccc2)CC[C@@]3(O)[C@H]1C5` is higher in “activity, negative = inhibition” value: -13.8% for the first, 6.52% for the second.

Going from `C[C@@H]1Cc2cc3c(cc2C(c2ccc(N)cc2)=NN1)OCO3` to `C[N+]1(C)CCc2cc3c(cc2[C@@H]1[C@@H]1OC(=O)c2c1ccc1c2OCO1)OCO3`, the “activity, negative = inhibition” value rises from 3.08% to 12.5%.

Going from `CO[C@@H]1CC=C2CCN3CCC4=C(CC(=O)OC4)[C@]23C1` to `C[C@@]12CC[C@H]3[C@@H](CC=C4C[C@H](OS(=O)(=O)O)CC[C@]43C)[C@H]1CCC2=O`, the “activity, negative = inhibition” value rises from -11.1% to -0.577%.

Compared with `COc1ccc2c(c1)[C@]13CCCC[C@@H]1[C@H](C2)NCC3`, `C[C@@]12CC[C@H]3[C@@H](CCC4=C(O)C(=O)CC[C@]43C)[C@H]1CCC2=O` is higher in “activity, negative = inhibition” value: -11.6% for the first, -11.4% for the second.

First: N[C@H](Cc1ccc(N(CCCl)CCCl)cc1)C(=O)O
Second: C[C@@H](Cc1ccc(O)cc1)NC[C@@H](O)c1cc(O)cc(O)c1
The “activity, negative = inhibition” value of the first is higher: -5.59% for the first, -24.1% for the second.

Going from `NC[C@H](O)c1cc(O)c(O)cc1F` to `COc1cc([C@@H](O)CN)ccc1O`, the “activity, negative = inhibition” value rises from -25.8% to -14.5%.

For `C[N+]1(C)C2CC(OC(=O)C(CO)c3ccccc3)CC1[C@@H]1O[C@H]21` (stereo partly drawn), the outcome was “inactive”.
With `COc1cc(C[C@H](C)N)c(OC)cc1I` the outcome was “inactive”.
